The text below walks through data of PubChem BioAssay (EPA / NIEHS).

Active and inactive are the calls of the source. How the source made its calls: active means hit-call score of the fitted dose curve at least 0.9, where 1 is the maximum; inactive means score below 0.9.

Read-out in test [1]: Monokine induced gamma interferon (MIG), CXCL9 (gene 4283)
Nature of the test: BSK_BE3C_MIG: BioMAP Diversity Plus: BE3C Assay for Monokine induced gamma interferon (MIG) Biomarker Activity (AID 2283035).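 Further: MIG protein measured by ELISA in BE3C cultures after 24 h of dosing.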 To be noted: primary human bronchial epithelial cells; actives raise or lower the signal. The essentials:
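Primary human bronchial epithelial cells treated for 24 h; MIG levels measured by ELISA, fitted bidirectionally versus DMSO. Parallel SRB total-protein staining assessed cytotoxicity.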

Read-out in test [2]: Transforming growth factor beta 1 (TGFb1), TGFB1 (gene 7040)
Nature of the test: BSK_BE3C_TGFb1: BioMAP Diversity Plus: BE3C Assay for Transforming growth factor beta 1 (TGFb1) Biomarker Activity (AID 2283036;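 on outcome: TGF-b1 protein level measured by ELISA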). To be noted: primary human bronchial epithelial cells; actives raise or lower the signal. The method, boiled down:
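In this human primary bronchial epithelial system, an ELISA quantified TGF-b1 one day after dosing. Endpoint changes in either direction were fitted relative to DMSO.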

Read-out in test [3]: Plasminogen activator inhibitor-1 (PAI1), SERPINE1 (gene 5054)
Nature of the test: BSK_BE3C_PAI1: BioMAP Diversity Plus: BE3C Assay for Plasminogen activator inhibitor-1 (PAI1) Biomarker Activity (AID 2283037). To be noted: primary human bronchial epithelial cells; actives raise or lower the signal. The essentials: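 PAI-1 biomarker levels in treated human bronchial epithelial cells are determined by ELISA at 24 h. Both increases and decreases relative to DMSO are fitted.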

Read-out in test [4]: urokinase plasminogen activator (uPA), PLAU (gene 5328)
Nature of the test: BSK_BE3C_uPA: BioMAP Diversity Plus: BE3C Assay for urokinase plasminogen activator (uPA) Biomarker Activity (AID 2283038).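 On outcome: uPA protein level quantified by ELISA in cell cultures; uPA read one day after compound addition.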 Conditions: primary human bronchial epithelial cells; actives raise or lower the signal. The method, boiled down: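 Measured by ELISA: uPA from human primary bronchial epithelial cells 24 h after chemical treatment. Values derive from bidirectional curve fitting with DMSO serving as negative control. Total protein by SRB staining in parallel wells flagged overt cytotoxicity.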

Read-out in test [5]: Urokinase-type plasminogen activator receptor (uPAR), PLAUR (gene 5329)
Nature of the test: BSK_BE3C_uPAR: BioMAP Diversity Plus: BE3C Assay for Urokinase-type plasminogen activator receptor (uPAR) Biomarker Activity (AID 2283039).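 On outcome: cells exposed to compound for one day before measurement.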 Conditions: primary human bronchial epithelial cells; actives raise or lower the signal. The essentials:
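A uPAR ELISA serves as the readout, taken 24 h after treating primary human bronchial epithelial cells. Responses in either direction are fitted against DMSO, which defines baseline activity.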

Read-out in test [6]: Interleukin-6 (IL6), IL6 (gene 3569)
Nature of the test: BSK_CASM3C_IL6: BioMAP Diversity Plus: CASM3C Assay for Interleukin-6 (IL6) Biomarker Activity for (AID 2283040). Conditions: primary human coronary artery smooth muscle cells; actives raise or lower the signal.

Read-out in test [7]: Tissue plasminogen activator (tPA), PLAT (gene 5327)
As to the kind of experiment: BSK_BE3C_tPA: BioMAP Diversity Plus: BE3C Assay for Tissue plasminogen activator (tPA) Biomarker Activity (AID 2283041).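 On outcome: tPA level quantified by ELISA one day after compound addition.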 To be noted: primary human bronchial epithelial cells; actives raise or lower the signal. The essentials: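 Bidirectional curve fitting relative to DMSO defined activity, with tPA detected by ELISA in chemically treated human bronchial epithelial primary cells at 24 hours.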

Read-out in test [8]: Interleukin-8 (IL8), CXCL8 (gene 3576)
As to the kind of experiment: BSK_CASM3C_IL8: BioMAP Diversity Plus: CASM3C Assay for Interleukin-8 (IL8) Biomarker Activity (AID 2283042).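 Further: IL-8 protein level quantified by ELISA.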 Conditions: primary human coronary artery smooth muscle cells; actives raise or lower the signal.

Read-out in test [9]: Human Leukocyte Antigen - DR isotype (HLADR), HLA-DRA (gene 3122)
Nature of the test: BSK_CASM3C_HLADR: BioMAP Diversity Plus: CASM3C Assay for Human Leukocyte Antigen - DR isotype (HLADR) Biomarker Activity (AID 2283043).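 Further: cell-surface HLA-DR protein level quantified by ELISA.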 Conditions: primary human coronary artery smooth muscle cells; actives raise or lower the signal.

Read-out in test [10]: Macrophage colony-stimulating factor (MCSF), CSF1 (gene 1435)
As to the kind of experiment: BSK_CASM3C_MCSF: BioMAP Diversity Plus: CASM3C Assay for Macrophage colony-stimulating factor (MCSF) Biomarker Activity (AID 2283044).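 Further: M-CSF protein amount quantified by ELISA after 24 h exposure.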 To be noted: primary human coronary artery smooth muscle cells; actives raise or lower the signal.

`CC(C)c1cccc(C(C)C)c1NC(=O)NS(=O)(=O)c1cc(C(C)(C)O)co1`: the result in test [1], in [2], in test [3], in test [4], in test [5] and in test [6] was inactive. Further, the result in test [7], in test [8], in test [9] and in test [10] was inactive.

With `COC(=O)[C@H]1[C@H]2C[C@@H]3c4[nH]c5cc(OC)ccc5c4CCN3C[C@H]2C[C@@H](OC(=O)c2cc(OC)c(OC)c(OC)c2)[C@@H]1OC`, the outcome in test [1], in test [3], in test [5], in [6], in [7] and in test [8] was inactive. Moreover, the outcome in test [9] and in test [10] was inactive.

With `CCCCC(CC)CO` (stereo not drawn), the outcome in test [1], in test [2], in test [3], in test [4], in test [5] and in test [6] was inactive. In addition, the result in test [7], in test [8], in [9] and in [10] was inactive.

For `CCc1nc(N)nc(N)c1-c1ccc(Cl)cc1`, the result in test [1], in test [2], in test [3], in [4], in test [5] and in [6] was inactive. Further, the outcome in [7], in test [8], in test [9] and in [10] was inactive.

`CC(COCC(C)OC(=O)c1ccccc1)OC(=O)c1ccccc1` (stereo not drawn): the result in [1], in test [2], in test [3], in test [4], in test [5] and in [6] was inactive. Also, the result in test [7], in [8], in [9] and in [10] was inactive.

Turning to `CC(=O)S[C@H](C(=O)N[C@H]1Cc2ccccc2[C@H]2CCC[C@@H](C(=O)O)N2C1=O)C(C)C`, the result in test [2], in test [3], in [4], in [5], in [6] and in test [7] was inactive. Moreover, the result in [8] and in test [10] was inactive. Further, the AC50 in test [9] is 3.97 µM (active).

As to `NC=O`, the outcome in test [1], in test [2], in [3], in [4], in [5] and in test [6] was inactive. Also, the result in test [7], in test [8], in test [9] and in [10] was inactive.

As to `O=[Si]=O`, the result in [2], in test [3], in test [4], in test [5], in test [6] and in test [7] was inactive. Moreover, the result in [8], in test [9] and in test [10] was inactive.

With `CC(N)=O`, the result in test [2], in test [3], in [4], in [5], in [6] and in test [7] was inactive. The outcome in [8], in test [9] and in test [10] was inactive.

Consider `O=C(NS(=O)(=O)/C=C/c1cccs1)c1ccc(F)cc1Br`, for which the result in test [1], in [2], in test [3], in test [4], in [5] and in test [6] was inactive. Also, the result in test [7], in [8], in test [9] and in test [10] was inactive.

For `C=CCCCCCCCCCCCC`, the result in test [2], in test [3], in [4], in test [5], in test [6] and in test [7] was inactive. Also, the result in test [8], in [9] and in [10] was inactive.

As to `O=NO`, the outcome in test [1], in [2], in test [3], in [4], in [5] and in test [6] was inactive. Moreover, the result in [7], in [8], in [9] and in test [10] was inactive.

With `CC(C)NCC(O)c1ccc(O)c(O)c1` (stereo not drawn), the result in test [2], in test [3], in [4], in test [5], in test [6] and in test [7] was inactive. The outcome in test [8], in test [9] and in test [10] was inactive.

With `S=c1[nH]c2ccccc2s1`, the outcome in [1], in test [2], in [3], in [4], in [5] and in test [6] was inactive. Besides, the result in test [7], in test [8] and in [9] was inactive. Also, in [10], the AC50 is 9.81 µM (active).

For `CC(=O)[C@@]1(O)CC[C@H]2[C@@H]3CCC4=CC(=O)CC[C@]4(C)[C@H]3CC[C@@]21C`, the result in test [2], in [3], in test [4], in [5], in test [7] and in [8] was inactive. The result in [9] and in test [10] was inactive. Moreover, the half-maximal activity concentration (AC50) in test [6] was 29.5 µM (active).

As for `CCN(CC)CCOc1ccc(C(=C(Cl)c2ccccc2)c2ccccc2)cc1`, the half-maximal activity concentration (AC50) is 16.1 µM (active) in test [2]; 26.1 µM (active) in test [3]; 26 µM (active) in [4]; 26.3 µM (active) in test [5]; 31.6 µM (active) in test [6]; 11.1 µM (active) in test [7]. Besides, the results for the AC50 in [8], in test [9] and in test [10] were 32 µM (active), 23.9 µM (active) and 26.2 µM (active), respectively.

On to `O=C1OC(c2ccc(O)cc2)(c2ccc(O)cc2)c2ccccc21`, for which the result in test [2], in test [3], in test [4], in test [5], in [6] and in test [7] was inactive. Also, the result in [9] and in test [10] was inactive.

In the case of `CS(=O)(=O)c1ccc([C@@H](C[C@H]2CCC(=O)C2)C(=O)Nc2cnccn2)cc1Cl`, the outcome in test [2], in [3], in test [4], in test [5], in [6] and in test [7] was inactive. Also, the outcome in [8], in test [9] and in test [10] was inactive.

Consider `O=C(Oc1ccccc1)c1cccc(C(=O)Oc2ccccc2)c1`, for which the outcome in test [2], in test [3], in test [4], in [5], in test [6] and in [7] was inactive. The outcome in test [8], in test [9] and in test [10] was inactive.

With `c1ccc2occc2c1`, the outcome in test [2], in test [3], in [4], in test [5], in test [6] and in test [7] was inactive. In addition, the outcome in [8], in test [9] and in test [10] was inactive.

With `CN(C)CCCN1c2ccccc2Sc2ccc(Cl)cc21`, the AC50 in test [2] was 32.1 µM (active); in [3], 31.9 µM (active); in [4] it was 36.4 µM (active); in test [5] it was 29.4 µM (active); in test [7], 32.1 µM (active); in [9], 27.7 µM (active). Further, the AC50 in [10] was 11.2 µM (active). In addition, the outcome in test [6] and in [8] was inactive.

In the case of `O=C1O[C@H]([C@H](O)CO)C(O)=C1O`, the outcome in [2], in [3], in [4], in test [5], in test [6] and in [7] was inactive. The outcome in test [8], in test [9] and in test [10] was inactive.

Regarding `CCCCCCCCCCCCCCCCO`, the result in test [2], in test [3], in [4], in [5], in test [6] and in test [7] was inactive. For the same compound, the outcome in test [8], in test [9] and in test [10] was inactive.
